# Active and inactive are the calls of the source.
# Key:
# [1] = system: Plasmodium falciparum Sir2 (PF13_0152, Sir2A); experiment: pfSir2 binders on small-molecule microarrays, primary screen, biochemical, small-molecule microarray, 635 nm fluorescence (AID 1098); details: small-molecule microarray binding, fluorescence 635 nm; higher = more signal;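 also: score merges spot fluorescence intensity with its signal-to-noise ratio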
# [2] = small-molecule microarray binders of probe aDKK1, primary screen, biochemical, biotinylated probe, 635/667 nm fluorescence (AID 1099); details: higher = more signal;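 also: score merges 667nm spot fluorescence with signal to noise across triplicate slides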
# [3] = small-molecule microarray binders of probe aCHRDL2, primary screen, biochemical, biotinylated probe, 635/667 nm fluorescence (AID 1100); details: higher = more signal
# [4] = splicing luciferase reporter signal modulators, primary screen, spliceosome inhibition project, cell-based, HEK293, splice +/- reporter (AID 1101); details: luminescence, 24 h, higher = more signal, called active from +8 up or from −8 down;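 also: HEK293 cells carrying a splicing-competent luciferase reporter gene; test concentration not given here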
# [5] = molecular target: Fibroblast growth factor 10 (Homo sapiens) (UniProt O15520); experiment: FGF10 binders on small-molecule microarrays, primary screen, biochemical, small-molecule microarray, 635 nm fluorescence (AID 1102); details: FGF10 binding, fluorescence 635 nm, higher = more signal
# [6] = system: glycogen synthase kinase-3 (GSK3A per assay name; protocol says GSK3B); experiment: GSK3 binders on small-molecule microarrays, primary screen, biochemical, small-molecule microarray, 635 nm fluorescence, GSK3A (AID 1103); details: small-molecule microarray binding, fluorescence 635 nm; higher = more signal; also: the record names both GSK3A and GSK3B
# [7] = molecular target: Epidermal growth factor receptor (Homo sapiens) (UniProt P00533); experiment: EGFR binders on small-molecule microarrays, primary screen, biochemical, small-molecule microarray, 635 nm fluorescence (AID 1104); details: EGFR binding, higher = more signal;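 also: score merges 667 nm emission intensity with spot signal to noise over triplicate slides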
# [8] = molecular target: Follistatin-related protein 3 (Homo sapiens) (UniProt O95633); experiment: FSTL3 binders on small-molecule microarrays, primary screen, biochemical, small-molecule microarray, 635 nm fluorescence (AID 1105); details: FSTL3 binding, higher = more signal;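 also: score merges emission near 667 nm and signal to noise per printed spot across three slides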
# [9] = molecular target: Dickkopf-related protein 1 (Homo sapiens) (UniProt O94907); experiment: DKK1 binders on small-molecule microarrays, primary screen, biochemical, small-molecule microarray, 635 nm fluorescence scan (AID 1106); details: DKK1 binding, higher = more signal;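 also: score merges emission near 667 nm with signal to noise over three replicate slides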
# [10] = system: Inhibin beta A chain (activin A); experiment: INHBA (activin A) binders on microarrays, primary screen, biochemical, small-molecule microarray, 635 nm fluorescence scan (AID 1107); details: small-molecule microarray binding, higher = more signal;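 also: mouse activin A protein probed at 4.33 µg/mL on printed slides; score merges bound-protein fluorescence near 667 nm with spot signal-to-noise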
# [11] = system: Human papillomavirus type 1a protein E7 (residues 44-93); experiment: HPV1a E7 fragment binders on microarrays, primary screen, biochemical, small-molecule microarray, residues 44-93, 635 nm fluorescence (AID 1108); details: small-molecule microarray binding, fluorescence 635 nm; higher = more signal;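 also: E7 fragment applied at 1 µg/mL in TBST for 1 h at 4 C; score combines spot fluorescence with its signal to noise ratio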
# [12] = modulators of HCV replicon luciferase signal, primary screen, HCV replication inhibitor project, Huh7 cells, luciferase reporter (AID 1109); details: 48 h, higher = more signal;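 also: huh7 hepatoma cells harbouring a luciferase neomycin HCV replicon reporter; luciferase luminescence as measure of HCV replicon replication; test concentration not given here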
# [13] = molecular target: Left-right determination factor 2 (Homo sapiens) (UniProt O00292); experiment: LEFTY2 binders on small-molecule microarrays, primary screen, biochemical, small-molecule microarray, 635 nm fluorescence scan (AID 1110); details: LEFTY2 binding, higher = more signal
# [14] = molecular target: Calmodulin-1 (Homo sapiens) (UniProt P0DP23); experiment: CALM1 binders on microarrays, EGTA buffer, profiling panel, biochemical, small-molecule microarray, Cy5-labelled CALM1 (AID 1111); details: Cy5-CALM1 binding fluorescence, higher = more signal;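 also: labelled calmodulin applied in Tris saline Tween buffer holding calcium plus EGTA and DTT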
# [15] = molecular target: Calmodulin-1 (Homo sapiens) (UniProt P0DP23); experiment: calcium-bound CALM1 binders on microarrays, profiling panel, artefact control for SMM control-protein annotation, biochemical, small-molecule microarray, Cy5-labelled CALM1, plus calcium (AID 1112); details: Cy5-CALM1 binding fluorescence, higher = more signal;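 also: score merges spot fluorescence with signal to noise from triplicate slides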
# [16] = small-molecule microarray binders of probe aWnt5a, primary screen, biochemical, biotinylated probe, 635/667 nm fluorescence (AID 1113); details: higher = more signal;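 also: score merges 667 nm fluorescence intensity with signal-to-noise per printed feature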
# [17] = small-molecule microarray binders of probe aShh, primary screen, biochemical, biotinylated probe, 635/667 nm fluorescence (AID 1114); details: higher = more signal;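 also: probe is biotin-labelled aShh protein from a stem cell growth factor screen; measures binding of labelled protein to compounds printed on the slide; score merges feature fluorescence at 667 nm with signal-to-noise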
# [18] = small-molecule microarray binders of probe aNog, primary screen, biochemical, biotinylated probe, 635/667 nm fluorescence (AID 1115); details: higher = more signal;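 also: probe is biotinylated aNog protein used at 0.15 µg/mL for 1 h at 4 C; z-score combines 667 nm fluorescence of each spot with its signal to noise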
# [19] = molecular target: Torsin-1A-interacting protein 1 (Homo sapiens) (UniProt Q5JTV8); experiment: LAP1 binders from COS7 cell lysate, primary screen, small-molecule microarray, 635/667 nm fluorescence (AID 1116); details: COS7-hLAP1 lysate binding, 635 nm fluorescence, higher = more signal
# [20] = molecular target: Alpha-bungarotoxin (Bungarus multicinctus) (UniProt P60615); experiment: alpha-bungarotoxin binders on microarray, profiling panel, artefact control for SMM control protein annotation, biochemical, small-molecule microarray, Alexa647 label, 635/667 nm fluorescence (AID 1117); details: alpha-BTX-A647 binding fluorescence, higher = more signal
# Chain of Alpha-bungarotoxin (Bungarus multicinctus) (P60615 whole entry, looked up): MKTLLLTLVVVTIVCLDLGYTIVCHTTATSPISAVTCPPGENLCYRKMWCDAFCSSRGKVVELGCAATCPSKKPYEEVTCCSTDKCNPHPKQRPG
# Chain of Fibroblast growth factor 10 (Homo sapiens) (O15520 whole entry, looked up): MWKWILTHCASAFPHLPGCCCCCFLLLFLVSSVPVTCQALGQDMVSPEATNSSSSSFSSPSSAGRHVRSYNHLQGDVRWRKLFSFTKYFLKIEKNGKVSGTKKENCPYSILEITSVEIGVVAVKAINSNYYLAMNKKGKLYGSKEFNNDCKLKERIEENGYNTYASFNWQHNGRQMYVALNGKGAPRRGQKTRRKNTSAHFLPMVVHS
# Chain of Left-right determination factor 2 (Homo sapiens) (O00292 whole entry, looked up): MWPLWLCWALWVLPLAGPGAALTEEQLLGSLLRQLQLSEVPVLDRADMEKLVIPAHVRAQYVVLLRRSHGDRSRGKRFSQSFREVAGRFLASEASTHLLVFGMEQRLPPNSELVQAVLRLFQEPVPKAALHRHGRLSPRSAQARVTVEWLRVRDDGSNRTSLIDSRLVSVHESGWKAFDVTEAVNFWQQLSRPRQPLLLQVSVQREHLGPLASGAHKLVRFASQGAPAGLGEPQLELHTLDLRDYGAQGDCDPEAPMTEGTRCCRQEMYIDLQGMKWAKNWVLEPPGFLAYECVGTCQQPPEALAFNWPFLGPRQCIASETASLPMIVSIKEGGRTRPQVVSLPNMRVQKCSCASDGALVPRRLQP
# Chain of Torsin-1A-interacting protein 1 (Homo sapiens) (Q5JTV8 whole entry, looked up): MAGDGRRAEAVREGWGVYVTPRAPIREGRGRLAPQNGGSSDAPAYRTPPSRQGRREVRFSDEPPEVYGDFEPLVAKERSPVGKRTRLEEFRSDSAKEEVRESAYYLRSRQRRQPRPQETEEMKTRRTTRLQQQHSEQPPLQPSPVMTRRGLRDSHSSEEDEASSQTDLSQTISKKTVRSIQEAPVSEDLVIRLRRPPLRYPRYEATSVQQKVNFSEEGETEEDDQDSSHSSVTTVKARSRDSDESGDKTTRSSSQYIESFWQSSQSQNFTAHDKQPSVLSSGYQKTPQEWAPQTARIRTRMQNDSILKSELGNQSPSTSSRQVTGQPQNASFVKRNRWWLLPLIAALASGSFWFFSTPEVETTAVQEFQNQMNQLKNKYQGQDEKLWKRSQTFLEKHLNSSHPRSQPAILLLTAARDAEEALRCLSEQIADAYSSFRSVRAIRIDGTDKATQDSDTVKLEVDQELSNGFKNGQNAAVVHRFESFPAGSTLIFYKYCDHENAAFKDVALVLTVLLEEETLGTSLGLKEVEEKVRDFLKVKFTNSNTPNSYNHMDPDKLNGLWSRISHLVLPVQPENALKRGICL
# Chain of Dickkopf-related protein 1 (Homo sapiens) (O94907 whole entry, looked up): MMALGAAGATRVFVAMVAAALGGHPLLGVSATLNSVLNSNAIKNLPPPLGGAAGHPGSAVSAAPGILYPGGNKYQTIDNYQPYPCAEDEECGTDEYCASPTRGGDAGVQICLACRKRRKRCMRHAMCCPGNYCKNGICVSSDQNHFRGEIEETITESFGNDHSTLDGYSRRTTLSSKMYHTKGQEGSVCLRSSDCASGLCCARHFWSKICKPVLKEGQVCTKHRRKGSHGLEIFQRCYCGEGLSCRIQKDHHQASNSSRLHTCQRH
# Chain of Epidermal growth factor receptor (Homo sapiens) (P00533 whole entry, looked up): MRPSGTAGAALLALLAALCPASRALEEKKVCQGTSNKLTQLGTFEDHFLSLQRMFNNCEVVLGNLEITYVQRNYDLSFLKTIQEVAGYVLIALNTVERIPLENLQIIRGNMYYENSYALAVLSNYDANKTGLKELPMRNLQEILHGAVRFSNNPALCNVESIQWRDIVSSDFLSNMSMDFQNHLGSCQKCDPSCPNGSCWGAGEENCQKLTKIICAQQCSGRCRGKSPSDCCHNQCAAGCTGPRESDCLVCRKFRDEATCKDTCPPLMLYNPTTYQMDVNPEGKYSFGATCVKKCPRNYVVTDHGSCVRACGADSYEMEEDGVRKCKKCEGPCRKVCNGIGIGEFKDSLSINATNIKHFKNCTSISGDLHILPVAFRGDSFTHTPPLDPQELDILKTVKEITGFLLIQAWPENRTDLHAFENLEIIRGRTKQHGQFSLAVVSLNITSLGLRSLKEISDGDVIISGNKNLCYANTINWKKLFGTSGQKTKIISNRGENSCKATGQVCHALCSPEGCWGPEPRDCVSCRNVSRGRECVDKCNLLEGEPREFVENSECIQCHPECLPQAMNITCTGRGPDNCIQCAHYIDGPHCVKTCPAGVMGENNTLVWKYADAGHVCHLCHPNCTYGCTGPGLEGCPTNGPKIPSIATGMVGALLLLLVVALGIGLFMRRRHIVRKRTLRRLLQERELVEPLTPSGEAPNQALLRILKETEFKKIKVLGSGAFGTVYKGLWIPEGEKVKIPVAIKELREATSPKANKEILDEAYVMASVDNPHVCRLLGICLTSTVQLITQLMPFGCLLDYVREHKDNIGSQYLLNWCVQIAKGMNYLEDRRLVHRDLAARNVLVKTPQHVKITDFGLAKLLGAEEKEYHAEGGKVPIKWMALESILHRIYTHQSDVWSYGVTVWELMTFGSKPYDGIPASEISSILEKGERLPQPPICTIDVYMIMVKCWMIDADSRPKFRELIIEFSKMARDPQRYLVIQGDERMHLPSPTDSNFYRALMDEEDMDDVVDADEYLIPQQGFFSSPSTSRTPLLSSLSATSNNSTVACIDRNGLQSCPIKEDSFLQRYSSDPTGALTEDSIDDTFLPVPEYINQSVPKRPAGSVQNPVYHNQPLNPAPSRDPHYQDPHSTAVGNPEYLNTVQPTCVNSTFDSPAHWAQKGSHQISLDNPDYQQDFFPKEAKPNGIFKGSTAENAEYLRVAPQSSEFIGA
# Chain of Follistatin-related protein 3 (Homo sapiens) (O95633 whole entry, looked up): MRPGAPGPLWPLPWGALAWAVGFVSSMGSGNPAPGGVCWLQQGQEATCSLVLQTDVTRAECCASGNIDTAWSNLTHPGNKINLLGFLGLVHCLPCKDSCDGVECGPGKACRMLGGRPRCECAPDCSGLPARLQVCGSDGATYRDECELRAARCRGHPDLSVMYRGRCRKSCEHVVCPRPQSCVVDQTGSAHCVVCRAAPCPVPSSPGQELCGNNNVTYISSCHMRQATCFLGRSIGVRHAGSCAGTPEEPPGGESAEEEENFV
Structure (SMILES),composite z-score [1],composite z-score [2],composite z-score [3],z-score [4],composite z-score [5],composite z-score [6],composite z-score [7],composite z-score [8],composite z-score [9],composite z-score [10],composite z-score [11],z-score [12],composite z-score [13],composite z-score [14],composite z-score [15],composite z-score [16],composite z-score [17],composite z-score [18],composite z-score [19],composite z-score [20]
O[C@@H](Cc1ccccc1)[C@@H](/C=C/C1CC1)N(CC#Cc1ccccc1)Cc1ccccc1Br,-0.0214,-0.107,1.38,-1.39 (inactive),-1.36,-0.689,-1.29,-1.62,-1.88,0.171,-0.0988,-2.71,-0.804,-0.582,0.282,-0.203,-0.0769,-0.224,-0.183,-0.288
CCC#CCN(Cc1ccccc1Br)[C@H](/C=C/C1CC1)[C@@H](O)Cc1ccccc1,-0.306,0.0547,0.952,-0.739 (inactive),-0.924,-0.0916,-1.03,-0.583,-0.642,0.384,-1.04,-2.19,-0.398,-0.414,-0.659,-0.197,-0.214,-0.209,-0.675,-0.229
CC#CCO[Si](C#Cc1ccccc1)(C(C)C)C(C)C,-0.849,-0.105,0.194,1.07 (inactive),0.754,-0.872,0.457,-0.719,-0.999,1.14,-2.07,0.046,-0.0764,-0.0874,0.877,-0.224,-0.0769,-0.281,-0.785,-1.53
COC(=O)[C@@]1(Cc2ccc(F)cc2)[C@H]2c3cc(C(=O)N(C)C)n(Cc4ccc(OC(F)(F)F)cc4)c3C[C@H]2CN1C(=O)c1ccccc1,0.19,-0.0448,0.183,1.32 (inactive),0.251,0.22,0.18,0.298,0.0583,0.401,0.841,0.167,0.242,0.11,-0.191,-0.0758,0.442,0.0924,-0.147,0.414
CCCCCN1CC=CC23O[C@@H]4/C=C\CCCOC(=O)C4[C@H]2C(=O)N(C(C)CO)[C@@H]3C1=O (stereo not given in full),2.01,-0.339,0.525,0.1 (inactive),-1.43,-1,-1.07,-0.706,-0.964,-0.57,-0.141,-0.646,-1.67,-0.452,-0.254,-0.203,-0.181,-0.0057,-0.111,2.97
[N-]=[N+]=NCc1ccccc1[C@@H]1OC(c2ccc(OCCCO)cc2)=N[C@]1(CCS(=O)(=O)c1ccccc1)C(=O)O,0.654,0.79,0.95,-0.551 (inactive),0.559,-0.0623,-0.231,-0.337,-0.713,1,1.31,1.1,-0.151,0.678,0.0892,0.0487,0.0469,0.592,0.953,1.17
COc1cc(C(O)C2C=CC3C(=O)N(C)C(=O)C3N2Nc2ccccc2)cc(OC)c1OC (stereo not given),1.66,1.22,0.655,-0.0318 (inactive),0.581,1.25,-0.206,0.595,-0.543,0.916,0.1,0.461,-0.129,1.8,0.661,0.233,0.0725,2.22,1.3,0.469
COCCOC(=O)N1C(=O)[C@@]2(c3cc(C#CC4(O)CCCCCC4)ccc31)[C@H](c1ccc(O)cc1)N1[C@H](c3ccccc3)[C@H](c3ccccc3)OC(=O)[C@H]1[C@@H]2C(=O)N1CCN(c2ncccn2)CC1,0.952,0.0005,0.426,0.325 (inactive),0.425,0.788,0.149,0.476,0.063,-0.275,1.35,-1.58,0.45,1.83,0.18,0.0375,0.679,-0.679,1.21,0.383
C=CCOC(=O)[C@@H]1[C@H]2C(=O)O[C@H](c3ccccc3)[C@H](c3ccccc3)N2[C@H](c2ccc(OCCOC(=O)[C@@H]3C[C@@H]4C(=O)N[C@@H](CCCC[N+](C)(C)C)C(=O)N4[C@@H]3c3ccc(O)cc3)cc2)[C@@]12C(=O)Nc1ccc(I)cc12,0.822,-0.178,-0.18,0.527 (inactive),1.18,1.24,0.49,1.41,0.776,0.192,1.41,-0.282,0.459,-0.14,-0.521,-0.112,0.614,0.559,1.36,0.923
CC1CC/C=C\[C@H]2OC34C=CCN(C(C)C)C(=O)[C@H]3N(CCO)C(=O)[C@@H]4C2C(=O)O1 (stereo not given in full),0.501,-0.163,0.701,0.459 (inactive),-0.309,-0.979,-1.29,-1.28,-1.28,-0.372,-0.21,-0.566,-1.6,-0.377,0.0947,-0.202,0.0062,-0.0926,-0.241,-1.22
O=c1cccc(-c2ccc([N+](=O)[O-])cc2)o1,-0.632,-0.0855,-0.512,-1.49 (inactive),0.274,0.959,0.574,0.534,0.0662,1.22,0.79,-0.885,0.37,-0.273,-0.389,0.0775,0.199,-0.208,1.11,0.38

# From PubChem BioAssay
